Measurements published in PubChem BioAssay AID1362 (SRMLSC, 2008).
Among all 190,000 compounds or so, about 4,000 (2.1%) were called active. No stated cut-off is given here; in the data, active means inhibition above about 58%; inactive means the rest, inconclusive results apart; tested in S. cerevisiae. This excerpt belongs to a sample that is enriched for actives.

Experiment: growth inhibition of WT strain, primary screen, mitochondrial fusion inhibitor project, WT and mutant strains, chemical genetic (AID 1362)
Conditions: mitochondrial fusion phenotypic screen, at 10 µM
[1] = WT strain, growth inhibition, stronger effect = higher value

| Compound | inhibition [1] | inhibition (mutant strain inhibition) |
| --- | --- | --- |
| CN(C)CCCNC(=S)NCc1ccc(Cl)cc1 | -0.46% (inactive) | 2.88% |
| Cc1cccc(N=C2NN=C(c3c[nH]c4ccccc34)CS2)c1 | 13.8% (inactive) | -10.5% |
| COc1ccc(-c2csc(NC(=O)c3ccc(N4C(=O)CCC4=O)cc3)n2)cc1OC | 7.99% (inactive) | 3.27% |
| CCCNC(=O)CN(Cc1ccccc1F)S(=O)(=O)c1ccc(C)cc1 | -13.2% (inactive) | -40.4% |
| CCCCN(CC)CCCNC(=O)c1ccc(CSc2nc3ccncc3[nH]2)cc1 | 7.78% (inactive) | 7.15% |
| CCn1c(SCC(=O)Nc2nc3ccc(OC)cc3s2)nnc1-c1ccoc1C | 42% (inactive) | 9.68% |
| CCCCCC(=O)Nc1ccc(C(=O)N/N=C/c2ccc([N+](=O)[O-])cc2)cc1 | -17% (inactive) | 15.9% |
| NS(=O)(=O)c1ccc(NC(=S)NC(=O)c2cccnc2)cc1 | -6.97% (inactive) | -10.8% |
| O=C(c1ccco1)N1CCN(c2cccc(Cl)c2)CC1 | 7.68% (inactive) | -0.39% |
| S=C(NCC1COc2ccccc2O1)Nc1ccc(Br)cc1 (centres undefined) | 5.47% (inactive) | 7.77% |
| Cc1ccc(COc2ccc(C(=O)NN)cc2)cc1 | 18.5% (inactive) | 22.2% |
| OCC1(Cc2ccccc2)CCN(Cc2cc3ccccc3o2)CC1 | 24.3% (inactive) | 36.2% |
| O=c1cc(N2CCCCC2)c(-c2ccccc2)nn1Cc1cccc(F)c1 | 87.9% (active) | 46.3% |
| Cc1cccc(-n2nc3c(c2NC(=O)c2ccc(Br)o2)CSC3)c1C | 8.72% (inactive) | 6.28% |
| Cc1ccc(S(=O)(=O)CCC(=O)OCc2ccccc2)cc1 | 0.5% (inactive) | 13.9% |
| Cn1c(N)c(C(=O)COC(=O)c2ccccc2NCc2ccco2)c(=O)n(C)c1=O | 12.2% (inactive) | -19.6% |
| Cc1cc2ccccc2n1CCC(=O)O | 7.54% (inactive) | 5.92% |
| O=C(Nc1cccc(S(=O)(=O)N2CCCCC2)c1)c1ccc2c(c1)OCO2 | 9.86% (inactive) | 4.97% |
| O=C(Cc1ccccc1)NNC(=O)C1CCN(c2ncccn2)CC1 | -17.4% (inactive) | -9.74% |

| Compound | inhibition [1] | inhibition (mutant strain inhibition) |
| --- | --- | --- |
| COc1cccc(/C=C/C(=O)Nc2ccc3c(c2)OCCO3)c1 | 19.1% (inactive) | 5.63% |
| O=c1cnnc(Nc2ccccc2F)[nH]1 | -19.8% (inactive) | -21.4% |
| CC12CCC(C(=O)N(c3cccc(Cl)c3)C1=O)C2(C)C (centres undefined) | 15.3% (inactive) | 1.52% |
| CC(NCc1nc2ccccc2n1C)C12CC3CC(CC(C3)C1)C2 (centres undefined) | 30.5% (inactive) | 16.6% |
| O=C1Nc2ccc([N+](=O)[O-])cc2C1=Nc1cccc(CO)c1 | 0.18% (inactive) | 6.98% |
| Cc1cccc(OCC(O)CN2CCN(CCN3C(=O)c4cccc5cccc(c45)C3=O)CC2)c1C (centres undefined) | 64.5% (active) | 57.3% |
| CC(C)(C)NC(=O)NC(=O)COC(=O)Cc1c(F)cccc1Cl | -15.4% (inactive) | 1.6% |
| CC(C)c1nc(CNC(=O)CC2C(=O)NCCN2Cc2ccoc2)cs1 (centres undefined) | 1.8% (inactive) | 0.76% |
| CC(C)(C)c1ccc(OC2=CS(=O)(=O)c3ccccc32)cc1 | 59% (active) | 35.3% |
| Cc1ccc(S(=O)(=O)N(C)CC(=O)OCC(=O)N2CC(=O)Nc3ccccc32)cc1 | -2.48% (inactive) | -6.41% |
| [O-][n+]1c2c(nn1-c1ccc(Cl)c(Cl)c1)-c1nonc1CC2 | 38% (inactive) | 6.81% |
| Cc1cc(C)n(-c2nc(SCC(=O)N3CCCC3)c3c4c(sc3n2)CCCC4)n1 | 62% (active) | 38.4% |
| Cc1nn(-c2ccc([N+](=O)[O-])cc2)c(N)c1-c1ccccc1 | 6.29% (inactive) | -26% |
| COCCN(C(=S)Nc1ccccc1OC)C1CCN(C(C)C)CC1 | -3.78% (inactive) | -1.71% |
| c1ccc2c(NC3C4CC5CC(C4)CC3C5)nc(N3CCOCC3)nc2c1 (centres undefined) | 69.3% (active) | 45.5% |
| S=C(NCc1ccc(Cl)cc1)NC12CC3CC(CC(C3)C1)C2 | -4.06% (inactive) | 3.59% |
| Cc1cccc(NC(=O)c2sc(-c3ccccc3)nc2-c2ccc([N+](=O)[O-])cc2)c1 | 2.52% (inactive) | -6.51% |
| Cc1cc2c(cc1C)[n+](C)cn2CC(O)COCC1CC=CCC1 (centres undefined) | 0.89% (inactive) | -7.37% |
| COc1ccccc1-n1c(=S)[nH]c2c(sc(=S)n2-c2ccc(C)cc2C)c1=O | -7.13% (inactive) | -4.6% |

| Compound | inhibition [1] | inhibition (mutant strain inhibition) |
| --- | --- | --- |
| O=c1cc(N2CCN(Cc3ccccc3)CC2)c(-c2ccccc2)n[nH]1 | -12.8% (inactive) | -10.6% |
| COCCCNC(=S)NCCNc1nc2cc(C)c(C)cc2cc1C#N | 7.68% (inactive) | 10.7% |
| Cc1nnc(SCC(=O)N2c3ccccc3C(C)(c3ccc(Cl)cc3)CC2(C)C)s1 (centres undefined) | 68.9% (active) | 10.2% |
| Cc1ccc(OCc2n[nH]c(=S)n2-c2ccc(C)cc2)cc1 | 69.9% (active) | 60.1% |
| Cc1nn(-c2ccccc2)c(Cl)c1/C=C/C(=O)c1ccc(O)cc1 | -8.06% (inactive) | 3.09% |
| Cc1ccc(-n2nc3c(c2NC(=O)c2ccc4c(c2)OCO4)CSC3)c(C)c1 | 84% (active) | 3.65% |
| COc1cc(/C=N/O)cc(Br)c1OS(=O)(=O)c1ccc(C)cc1 | 71.3% (active) | 30.6% |
| O=[N+]([O-])c1ccc(F)cc1Oc1nc(-c2cccnc2)nc2ccccc12 | 2.1% (inactive) | 3.69% |
| O=C(NCc1nnc(SCC(=O)N2CCCc3ccccc32)o1)c1ccccc1F | 1.27% (inactive) | -4.18% |
| O=S(=O)(NCCOc1cccc2cccnc12)c1ccc(F)cc1 | 0.13% (inactive) | 5.48% |
| O=C(Nc1cccc(F)c1)N1C2CCC1CC(O)(c1cccnc1)C2 (centres undefined) | -6.02% (inactive) | -8.29% |
| O=C1c2ccccc2S(=O)(=O)N1CC(O)Cn1c2ccccc2c2ccccc21 (centres undefined) | 84.5% (active) | 45.8% |
| NC(=O)C[n+]1cccc(C(N)=O)c1 | -12.7% (inactive) | -23.1% |
| CC(CC(=O)O)C(=O)c1ccc(Cl)c([N+](=O)[O-])c1 (centres undefined) | -16.5% (inactive) | -4.59% |
| CC1=NNC(=O)C1CCC(=O)N/N=C\c1ccc(Cl)c(Cl)c1 (centres undefined) | -6.04% (inactive) | 2.78% |
| CCCc1cc(-c2nc(-c3ccc(C)cc3)cs2)ccn1 | 77.9% (active) | 50.8% |
| Cc1ccc2nc(-c3ccccc3)cc(C(=O)O)c2c1 | 3.84% (inactive) | 0.25% |
| OCCC1CN(Cc2ccc3nsnc3c2)CCN1C1CCCC1 (centres undefined) | 2.03% (inactive) | 2.69% |
| CC(C)Oc1ccc(Cc2n[nH]c(=S)n2Cc2ccccc2)cc1Cl | 66.9% (active) | 17.8% |
